Source: PubChem BioAssay (National Center for Advancing Translational Sciences (NCATS))
Methyltransferases: Primary Screen for Target Class Profiling of Small Molecule Inhibitors of Methyltransferases | AID 1745853, 2022 | purified enzyme, MTase-Glo SAH luminescence; stronger effect = lower value | calls only at 40 µM | 25,000 compounds, 3.9% hits; call rule not given here
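Each enzyme was reacted with SAM and its substrate, with compounds tested once at 40 uM; SAH formed was read by MTase-Glo luminescence.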
The depositor's hits bear a star; i = inactive; + = active, no number; ! = not confirmed by another sample. Many of the other results were omitted from the sample, so hits are more common in it than they were. On the % scale 0 is the no-effect control and ±100 the full control effect.

SMILES	Methyltransferases
S=c1ssc2c1CCC2	+
COc1ccc(OC)c2c1cc1n2CC(C)(C(=O)NC2CCCCC2)N(Cc2cccnc2)C1=O (stereo not drawn)	+
COc1ccccc1CNC(=O)C1(C)Cn2c(cc3ccccc32)C(=O)N1Cc1cccc(OC)c1OC (stereo not drawn)	i
CCOCCCNc1nc2c(-c3ccc(Cl)cc3)nnn2c2ccccc12	i
c1cc(CN2CCCCC2)cc(OCCCNc2nc3ccccc3s2)c1	+
Cc1ccc(Cl)cc1Nc1nn2c(=O)c3ccc(C(=O)NC4CCC(C)CC4)cc3nc2s1 (stereo not drawn)	i
COc1ccc(CN2C(=O)c3c(NC(C)=O)c4ccccc4n3CC2(C)C(=O)NC2CCCC2)cc1 (stereo not drawn)	i
Nc1nc(F)nc2c1ncn2[C@@H]1O[C@H](CO)[C@@H](O)[C@@H]1O	i
CC(C)C(C#N)O[C@@H]1O[C@H](CO[C@@H]2O[C@@H](C)[C@H](O)[C@@H](O)[C@H]2O)[C@@H](O)[C@H](O)[C@H]1O (stereo partly drawn)	i
C=C1C(=O)OC2/C=C(\CO)CC/C=C(\C=O)C(OC)C(OC(=O)C(C)CC)C12 (stereo not drawn)	+
Cc1cc(-c2cc(OC(=O)c3ccccc3)ccc2Cl)cc2nnc(Nc3ccc(OCCN4CCCC4)cc3)nc12	i
COc1ccccc1CCNC(=O)c1cc2n(n1)CC(C)(C(=O)NC1CCCCCC1)N(C)C2=O (stereo not drawn)	i
CC(C)N1CC(C(=O)N2CCC(c3ccccc3)CC2)NC1=O (stereo not drawn)	i
COc1ccc(NC(=O)Cn2c(=O)oc3cc(S(=O)(=O)N4CCCC4)ccc32)cc1	i
COc1ccc(C2(O)CCC(N3CC[C@@H](NC(=O)CNC(=O)c4cccc(C(F)(F)F)c4)C3)CC2)cn1 (stereo partly drawn)	+
Cc1ccc(C(=O)Cn2nc3n(CC(C)C)c(=O)c4ccc(C(=O)NC5CCCC5)cc4n3c2=O)c(C)c1	i
O=C(O)C(Cc1ccccc1)NC(=O)C1CCCN1 (stereo not drawn)	i
Nc1ccc(CCNc2ncnc3c2ncn3C2OC(CO)C(O)C2O)cc1 (stereo not drawn)	i
O=C(/C=C/c1ccc(O)cc1)OC[C@H]1O[C@@H](O/C(=C\c2ccccc2)C(=O)O)[C@H](O)[C@@H](O)[C@@H]1O	i
CCC(C)NC(=O)c1ccc2c(=O)n(C)c3nn(CC(=O)Nc4ccc(C)c(F)c4)c(=O)n3c2c1 (stereo not drawn)	i
COc1ccc(C2Oc3c(OC)cc(CCCO)cc3C2COC2OC(CO)C(O)C(O)C2O)cc1OC (stereo not drawn)	i
CC(=O)N1CCN(C(=O)c2ccc3oc(-c4ccccn4)nc3c2)CC1	i
OC[C@H]1O[C@@H](Oc2ccccc2)[C@H](O)[C@@H](O)[C@@H]1O	i
COc1cccc(CNS(=O)(=O)c2ccc3c(c2)n(C)c(=O)n3C)c1	i
CCOC(=O)c1cc2n(n1)CC(C)(C(=O)NCCCOC(C)C)N(c1ccc(F)cc1C)C2=O (stereo not drawn)	i
SMILES	Methyltransferases
O=C(NCCc1nc2ccccc2s1)[C@H]1CNC[C@@H](C(=O)N2CCOCC2)C1	i
Cc1ccc(Cn2nc3n(CCC(C)C)c(=O)c4ccc(C(=O)NC(C)C)cc4n3c2=O)cc1	i
CCCn1c(=O)c2ccc(C(=O)NCC(C)C)cc2n2c(=O)n(CC(=O)Nc3cc(F)ccc3F)nc12	i
COc1cccc(CN2C(=O)c3cc4ccccc4n3CC2(C)C(=O)NCCC(C)C)c1 (stereo not drawn)	i
CCCN1CCN(C(=O)c2cc3n(n2)CC(C)(C(=O)NC2CCCCCC2)N(C)C3=O)CC1 (stereo not drawn)	i
COc1ccc(NC(=O)CN(C)S(=O)(=O)c2ccc3[nH]c4c(c3c2)CCCC4)c(OC)c1	i
CC1CCN(S(=O)(=O)c2ccc3c(ccn3CCC(=O)NCC3CCCO3)c2)CC1 (stereo not drawn)	i
CC1(C)CC[C@]2(C(=O)O[C@@H]3O[C@H](CO)[C@@H](O)[C@H](O)[C@H]3O)CC[C@]3(C)C(=CCC4[C@@]5(C)C[C@@H](O)[C@H](O)[C@@](C)(CO)C5CC[C@]43C)C2C1 (stereo partly drawn)	+
CC(C)CCn1c(=O)c2ccccc2n2c(SCC(=O)NC3CCCCC3)nnc12	i
COc1cccc(CC(=O)NCc2ccc(Cl)s2)c1	i
O=C1N[C@@H]2CCN(C(=O)c3ccc(-c4ccccc4)cc3)[C@@H]2C(=O)N1Cc1ccccc1	i
COC(=O)C1=COC(OC2OC(CO)C(O)C(O)C2O)C2C(COC(=O)/C=C/c3ccc(O)c(O)c3)C(O)C(O)C12 (stereo not drawn)	i
Cc1cccc(N2CCN(C(=O)c3ccc4c(=O)[nH]c5c(C(=O)NC6CCCC6)sc(=S)n5c4c3)CC2)c1C	i
c1cc(OCCCN2CCCCC2)ccc1CN1CCCCC1	+
CC(C)CCn1c(=O)c2ccccc2n2c(CCC(=O)NCc3cccnc3)nnc12	i
